# Source: PubChem (several laboratories)
# CCHFV vOTU inh: blocks the CCHF virus ovarian tumor domain protease | CCHFV vOTU protease, Pep-AMC fluorescence | inhibition, % at 11.5 µM | actives 0.55% (n = 370,000); further: 0% = vehicle wells with enzyme and 100% = no enzyme wells
# FBA Mtb inh: inhibits M. tuberculosis FBA enzyme | purified M. tuberculosis FBA, fluorescence read-out | inhibition, % at 1 µM | actives 2.3% (n = 360,000) | AID 588726; in the data active means inhibition above about 27%;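 further: 0% = vehicle and 100% = reference inhibitor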
# GDH-TPI inh: inhibits GDH-TPI coupling enzymes, artifact for Mtb FBA screen; GDH-TPI coupled enzyme counterscreen, NADH absorbance; inhibition, % at 4.8 µM; actives 1.2% (n = 360,000); AID 588335;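 further: 0% = DMSO wells and 100% = wells lacking the enzyme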
# RecA splice inh: Mtb RecA intein splicing inhibition | cell-free RecA intein splicing, fluorescence | inhibition, % (concentration not given with the values) | actives 0.75% (n = 290,000) | AID 2221; in the data active means inhibition above about 30%; inconclusive means no clear call, values can overlap the other calls;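 further: 0% = vehicle wells and 100% = reference inhibitor control wells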
# Target sequence (P9WHJ3 whole entry, looked up, canonical isoform): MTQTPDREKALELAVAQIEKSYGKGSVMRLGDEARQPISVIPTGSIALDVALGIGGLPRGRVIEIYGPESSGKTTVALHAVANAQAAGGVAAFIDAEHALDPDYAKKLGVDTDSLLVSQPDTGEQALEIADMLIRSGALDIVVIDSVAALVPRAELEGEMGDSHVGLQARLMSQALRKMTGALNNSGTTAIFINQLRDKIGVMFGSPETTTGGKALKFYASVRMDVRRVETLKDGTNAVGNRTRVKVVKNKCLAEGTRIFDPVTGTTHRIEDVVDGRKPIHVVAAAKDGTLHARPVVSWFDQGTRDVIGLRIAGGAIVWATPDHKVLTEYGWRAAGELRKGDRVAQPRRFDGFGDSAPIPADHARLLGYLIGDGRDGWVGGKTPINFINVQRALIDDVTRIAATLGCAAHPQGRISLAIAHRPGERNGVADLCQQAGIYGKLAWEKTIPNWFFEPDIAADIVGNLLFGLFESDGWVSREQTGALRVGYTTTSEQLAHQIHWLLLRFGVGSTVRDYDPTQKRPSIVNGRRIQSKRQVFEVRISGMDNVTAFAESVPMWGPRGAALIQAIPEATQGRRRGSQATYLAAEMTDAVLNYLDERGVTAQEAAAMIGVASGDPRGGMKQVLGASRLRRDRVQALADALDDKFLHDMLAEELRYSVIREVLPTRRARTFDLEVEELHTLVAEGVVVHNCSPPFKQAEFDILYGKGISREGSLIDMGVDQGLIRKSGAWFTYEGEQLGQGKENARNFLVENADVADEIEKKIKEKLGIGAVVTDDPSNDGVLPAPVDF
# Starred values were filed as active, the others as inactive; ? = inconclusive; / = not tested or not shown; + = active, no number; ! = repeats disagree. Sampled rows, rich in hits. Any-hit rate of the full collection: about 4.2%. Unless noted, no stated cut-off is given here; in the data, active means inhibition above about 30%; inactive means the rest.
SMILES,CCHFV vOTU inh,FBA Mtb inh,GDH-TPI inh,RecA splice inh
CN(CCc1ccccc1)C(=O)c1cccc(NC(=O)Cc2cccc(NC(=O)C3CCCN(C(=O)c4ccccc4)C3)c2)c1 (centres undefined),14,-2,5,/
Cc1ccc(C2=NN(CC(=O)NCCC(C)C)C(=O)CC2)cc1,-14,-4,-4,2
CCOC(=O)c1cc2c(=O)n3cccc(C)c3nc2n(Cc2ccco2)c1=NC(=O)c1ccc(C)cc1,/,1,3,/
CC1CC(C)CN(C(=O)c2ccc3c(c2)N(Cc2ccccc2)CCS3)C1 (centres undefined),/,10,8,35*
COc1ccc2c(C)c(C(=O)NCC(C)O)oc2c1OC (centres undefined),-6,138*,3,-5
CC1C[N+](=C2C=C(N3CCOCC3)CC(C)(C)C2)CC(C)O1 (centres undefined),21,5,61*,1
CCOC(=O)c1c(N)n(CCN2CCCCC2)c2nc3ccccc3nc12,-255,164*,17,-184
COC(=O)c1c(N)sc(C(C)=O)c1C,9,1,44*,0
CC(NCC(=O)Nc1cc(S(=O)(=O)N2CCOCC2)ccc1N1CCOCC1)c1ccco1 (centres undefined),7,-2,8,/
CCOc1cc(/C=C2/NC(=O)N(Cc3ccccc3F)C2=O)ccc1O,16,-2,40*,-5
N#C/C(=C\c1ccc(O)c(O)c1)C(=O)c1ccc(O)c(O)c1,6,-7,46*,/
CCn1nc(C)c(C2C(C#N)=C(N)Oc3n[nH]c(C)c32)c1C (centres undefined),2,1,4,42*
N#Cc1nc(-c2ccco2)oc1NCc1cccnc1,-3,23,16,2
Cc1ccc(C(=O)N/C(=C\c2ccc(-c3cccc([N+](=O)[O-])c3)o2)C(=O)NCCCN2CCOCC2)cc1,19,0,47*,-2
COc1cc(OC)c(OC)cc1/C=N/NC(=S)NCC1CCCO1 (centres undefined),-7,14,34*,0
COC(=O)c1c(C#N)c(N)nc2c1CCCC2,-178,125*,6,-27
COc1ccc(C2=NS(=O)(=O)N(C)C(C(=O)N3CCCCC3C)=C2)cc1 (centres undefined),11,0,15,-6
COc1ccc(NC(=O)C(=O)NNC(=O)c2cccs2)c(OC)c1,14,1,36*,2
COc1ccc(-c2oc3ccc(-c4ccc5c(c4)OCO5)cc3c2C#CC2(O)CCCCC2)cc1,-9,45*,54*,-1
COC(=O)[C@]12CCCCC=C1N(CCC1=CCCCC1)C(=O)[C@H](CC(=O)NCc1cccc(C(F)(F)F)c1)C2,24,/,/,/
Cc1ccc(C(c2nnnn2C(C)(C)C)N(Cc2ccco2)Cc2cccs2)cc1 (centres undefined),4,36*,-11,-2
CCOC(=O)NN1C(=O)c2ccccc2NC1c1cccnc1 (centres undefined),-22,21,-3,-1
O=S(=O)(N/N=C\C=C\c1ccccc1)c1ccc(Cl)cc1,0,0,59*,1
C=CCOC(=O)Nc1nc(CCNC(=O)OC(C)(C)C)c(C(=O)OC)s1,14,/,/,/
COc1ccc(-c2noc(CCC(=O)N3CCN(c4cccc(Cl)c4)CC3)n2)cc1,-4,-3,8,/
SMILES,CCHFV vOTU inh,FBA Mtb inh,GDH-TPI inh,RecA splice inh
CN1CCN(CCCNC(=O)c2ccc3c(c2)N(Cc2ccccc2)CCS3)CC1,-59,190*,9,-4
COc1ccc(C(=O)n2cnnc2N)cc1,5,3,0,5
Cc1cccc(N/C(=N/S(=O)(=O)c2ccccc2)c2ccccc2)n1,28,1,-5,-1
O=c1c2ccccc2nc2n1CCCCN2,-31,68*,3,1
COc1cc(/C=N\NC(=O)c2ccc(Cn3nc([N+](=O)[O-])c(Cl)c3C)o2)ccc1O,11,5,40*,-1
O=C(CSc1nc(-c2ccco2)cc(C(F)(F)F)n1)Nc1cccnc1,7,-1,32*,-1
COCCNC(=O)/C(C#N)=C/C=C/c1ccccc1[N+](=O)[O-],9,-1,48*,12
CSCCC(NC(=O)c1ccccc1)C(=O)N1CC(C)OC(C)C1 (centres undefined),5,1,-6,/
CN(C(=O)NC1CCCCC1)[C@H]1C[C@H]2c3[nH]c4ccccc4c3CCN2C(=O)[C@H]1CO,-44,152*,18,/
O=C(Nc1cccc(Cl)c1)c1ccc2sc([C@H]3C[C@H](O)[C@@H](CO)O3)nc2c1,2,2,8,/
CC1=C(C#N)c2nc(N)c(C#N)c(C)c2/C1=C\c1ccc(C)cc1,/,/,/,33*
COc1ccc2sc(-c3ccc(N(C)C)cc3)c(C#CC(C)(C)O)c2c1,-74,+,23,/
Cc1ccc(S(=O)(=O)c2cc3ccccc3oc2=O)cc1,-5,3,19,-2
Cc1nn(C)c(C)c1/C=C(\C#N)S(=O)(=O)c1ccc(F)cc1,6,2,33*,/
Cc1ccc(C(=O)N/N=c2\oc3ccccc3cc2C(N)=O)cc1,5,1,0,-2
COc1ccc(/C=C(/C#N)C(=O)Nc2ccccc2C)cc1C(=O)O,14,-5,25,2
CCOC(=O)c1c(N)n(C2CC(C)(C)NC(C)(C)C2)c2nc3ccccc3nc12,/,154*,23,-206
CCSc1nnc(C)c2ccccc12,9,0,-3,1
Cc1n[nH]c(C)c1NC(=O)c1cc([N+](=O)[O-])ccc1Cl,5,142*,5,-1
O=c1[nH]cnc2sc3c(c12)CN(Cc1ccccc1)CC3,/,52*,23,-10
CC(C)C[C@H]1CN([C@@H](Cc2ccccc2)CN2CCC[C@H]2CN2C(=O)C(=O)NC[C@@H]2Cc2ccc(O)cc2)C(=O)C(=O)N1CC1CCCCCC1,24,/,/,/
COc1cc(C(O)c2nc3ccccc3s2)cc(OC)c1OC (centres undefined),-11,3,-7,0
CCOC(=O)c1ccc(/C=C2\c3ccccc3C(=O)N2c2ccccc2)cc1F,-8,5,10,/
CN(C)NC1=CC(=[N+]2CCCC2)CC(C)(C)C1,-15,1,7,-1
CC(/C=C1\N=C(SCc2ccccc2)SC1=O)=C\c1ccccc1,16,-1,6,-1
SMILES,CCHFV vOTU inh,FBA Mtb inh,GDH-TPI inh,RecA splice inh
CCOC(=O)c1sc2ncnc(N3CCN(C)CC3)c2c1C,-4,8,33*,-1
Oc1c(Cl)cc(Cl)cc1Sc1cc(Cl)cc(Cl)c1O,/,/,/,73*
CC1CCC(NC(=O)c2cc3c(s2)CCCC3)CC1 (centres undefined),5,3,-2,0
CN1C(=C2C(=O)OC(C)(C)OC2=O)Sc2ccccc21,0,-3,46*,0
Cc1c(S(=O)(=O)N2CCCCC2)c(=O)n(C)c(=O)n1C,-3,-1,0,-1
Cc1[nH][nH]c(=O)c1C,-9,4,5,/
COc1ccc(C(=O)N/C(=C\c2cn(C)c3ccccc23)C(=O)NCCN2CCOCC2)cc1OC,6,3,44*,0
O=C1OCCN1C(=O)[C@H]1[C@H](c2ccc(Cl)cc2)C(c2cccc(Cl)c2)=NN1c1ccccc1,/,48*,3,-102
COc1ccc(NC(C)=O)cc1S(=O)(=O)N1CCN(Cc2cccs2)CC1,-8,3,4,/
N#CC1=C(N)Oc2n[nH]c(-c3cccs3)c2C1c1ccoc1 (centres undefined),8,-3,17,85*
Cc1nc(C(=O)NCCO)cc2c1[nH]c1ccccc12,-5,16,4,-1
